Assay results reported in PubChem BioAssay.
Active and inactive are the calls of the source. Unless noted, no rule for the calls is given here.

Assays:
[1] = compound effects on lung adenocarcinoma cell viability – A549, calcein-AM fluorescence, 48 h, basal, profiling panel (AID 1162); details: higher = more signal; also: test concentration not given here
[2] = compound effects on differentiated 3T3-L1 adipocyte viability – cell-based, 3T3-L1 adipocytes, calcein-AM fluorescence, 48 h, basal, profiling panel (AID 1163); details: 3T3-L1 adipocytes viability, higher = more signal; also: test concentration not given here
[3] = compound effects on hepatocellular carcinoma cell viability – HepG2, calcein-AM fluorescence, 48 h, basal, profiling panel (AID 1164); details: higher = more signal; also: test concentration not given here
[4] = compound effects on multiple myeloma cell viability – MM1S, calcein-AM fluorescence, 48 h, basal, profiling panel (AID 1165); details: higher = more signal;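 also: viability of MM1S multiple myeloma cells under basal unstimulated conditions; test concentration not given here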
[5] = calcein-AM signal in unstimulated myeloma cells – cell-based, calcein-AM fluorescence, 48 h, PK04 Diversity Set, profiling panel (AID 1166); details: RPMI8226 myeloma viability, higher = more signal;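 also: cells grown under basal conditions without added stimulus; test concentration not given here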
[6] = JC-1 mitochondrial signal, unstimulated HepG2 cells – cell-based, JC-1 fluorescence, 24 h, 100 nL compound, profiling panel (AID 1167); details: HepG2 mitochondrial potential, higher = more signal; also: test concentration not given here
[7] = JC-1 mitochondrial signal, unstimulated adipocytes – cell-based, JC-1 fluorescence, 3T3-L1 adipocytes, 24 h, 100 nL compound, profiling panel (AID 1168); details: JC-1 mitochondrial fluorescence, higher = more signal, called active from +8 up or from −8 down; also: test concentration not given here
[8] = JC-1 mitochondrial signal, unstimulated myeloma cells – cell-based, JC-1 fluorescence, RPMI8226, 24 h, 100 nL compound, profiling panel (AID 1169); details: JC-1 mitochondrial potential fluorescence, higher = more signal; also: test concentration not given here
[9] = JC-1 mitochondrial signal, unstimulated MM1S myeloma – cell-based, JC-1 fluorescence, 24 h, 100 nL compound, profiling panel (AID 1170); details: MM1S mitochondrial potential, higher = more signal; also: test concentration not given here
[10] = resazurin metabolic signal in A549 cells – cell-based, resazurin fluorescence, 24 h, PK04 Diversity Set, profiling panel (AID 1171); details: A549 viability, higher = more signal, called active from +8 up or from −8 down; also: test concentration not given here
[11] = resazurin metabolic signal in HepG2 cells – cell-based, resazurin fluorescence, 24 h, PK04 Diversity Set, profiling panel (AID 1172); details: HepG2 viability, higher = more signal; also: test concentration not given here
[12] = budding yeast growth changes without added modifier – OD600, strain BY4716, 24 h, basal condition, primary screen (AID 1173); details: S. cerevisiae BY4716 growth, OD600, 24 h; higher = more signal, called active from +8 up or from −8 down
[13] = viability profiling in MM1S myeloma cells – cell-based, resazurin fluorescence, basal, 24 h, PK04 Diversity Set, profiling panel (AID 1174); details: higher = more signal, called active from +8 up or from −8 down; also: test concentration not given here
[14] = molecular target: Dihydroorotate dehydrogenase (quinone), mitochondrial (Plasmodium falciparum (isolate 3D7)) (UniProt Q08210); experiment: inhibition of P. falciparum DHODH – biochemical, C-terminal His tag, absorbance 600 nm, primary screen (AID 1175); details: PfDHODH enzyme, DCIP absorbance 600 nm; higher = more signal, called active from +8 up or from −8 down;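 also: recombinant parasite enzyme with a five histidine tag at its C terminus; test concentration not given here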
[15] = inhibition of PAO1 biofilm formation – strain PAO1, LB-PBS medium, absorbance 600 nm, primary screen (AID 1176); also: test concentration not given here; details: P. aeruginosa PAO1 growth/biofilm, A600, 12 h; higher = more signal
[16] = growth modulation of vineyard yeast isolate – strain RM11-1a, OD600, basal, 24 h, primary screen (AID 1177);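 also: cultures grown under basal conditions with no added stressor; test concentration not given here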; details: S. cerevisiae RM11-1a growth, OD600, 24 h; higher = more signal, called active from +8 up or from −8 down
[17] = growth of efflux-deficient E. coli DRC39 – strain DRC39, OD650, 24 h, E. coli filamentation inducers, primary screen (AID 1178);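 also: growth measured as culture turbidity by optical density at 650 nm; test concentration not given here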; details: E. coli DRC39 acrAB, higher = more signal, called active from +8 up or from −8 down
[18] = growth of efflux-deficient E. coli DRC39 – strain DRC39, OD650, 48 h, E. coli filamentation inducers, primary screen (AID 1179);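 also: screen aims at cell division blockers that make cells filament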; details: E. coli DRC39 delta-acrAB growth, higher = more signal, called active from +8 up or from −8 down
[19] = viability profiling in RPMI8226 myeloma cells – cell-based, resazurin fluorescence, basal, 24 h, PK04 Diversity Set, profiling panel (AID 1180); details: higher = more signal;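 also: RPMI8826 multiple myeloma cell line at 5000 cells per well; test concentration not given here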
[20] = molecular target: E3 ubiquitin-protein ligase XIAP (Homo sapiens) (UniProt P98170); experiment: small molecules binding XIAP protein – biophysical, small-molecule microarray, fluorescence 635 nm, primary screen (AID 1181); details: higher = more signal;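 also: score merges 667 nm emission and signal to noise over triplicate slides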
Chain of E3 ubiquitin-protein ligase XIAP (Homo sapiens) (P98170 whole entry, looked up): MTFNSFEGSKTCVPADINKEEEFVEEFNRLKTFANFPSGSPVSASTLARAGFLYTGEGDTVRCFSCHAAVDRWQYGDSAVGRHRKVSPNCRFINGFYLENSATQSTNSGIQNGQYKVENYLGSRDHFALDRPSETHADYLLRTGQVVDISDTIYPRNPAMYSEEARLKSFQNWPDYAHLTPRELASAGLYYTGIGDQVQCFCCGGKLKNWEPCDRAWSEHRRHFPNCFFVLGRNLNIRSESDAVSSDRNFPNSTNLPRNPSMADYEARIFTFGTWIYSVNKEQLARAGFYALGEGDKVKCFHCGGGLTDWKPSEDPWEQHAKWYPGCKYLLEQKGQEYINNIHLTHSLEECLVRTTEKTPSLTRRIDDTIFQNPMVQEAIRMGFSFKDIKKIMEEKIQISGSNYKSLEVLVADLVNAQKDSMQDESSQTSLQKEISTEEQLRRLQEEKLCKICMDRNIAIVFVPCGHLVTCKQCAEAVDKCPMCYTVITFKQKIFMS

Chain of Dihydroorotate dehydrogenase (quinone), mitochondrial (Plasmodium falciparum (isolate 3D7)) (Q08210 whole entry, looked up): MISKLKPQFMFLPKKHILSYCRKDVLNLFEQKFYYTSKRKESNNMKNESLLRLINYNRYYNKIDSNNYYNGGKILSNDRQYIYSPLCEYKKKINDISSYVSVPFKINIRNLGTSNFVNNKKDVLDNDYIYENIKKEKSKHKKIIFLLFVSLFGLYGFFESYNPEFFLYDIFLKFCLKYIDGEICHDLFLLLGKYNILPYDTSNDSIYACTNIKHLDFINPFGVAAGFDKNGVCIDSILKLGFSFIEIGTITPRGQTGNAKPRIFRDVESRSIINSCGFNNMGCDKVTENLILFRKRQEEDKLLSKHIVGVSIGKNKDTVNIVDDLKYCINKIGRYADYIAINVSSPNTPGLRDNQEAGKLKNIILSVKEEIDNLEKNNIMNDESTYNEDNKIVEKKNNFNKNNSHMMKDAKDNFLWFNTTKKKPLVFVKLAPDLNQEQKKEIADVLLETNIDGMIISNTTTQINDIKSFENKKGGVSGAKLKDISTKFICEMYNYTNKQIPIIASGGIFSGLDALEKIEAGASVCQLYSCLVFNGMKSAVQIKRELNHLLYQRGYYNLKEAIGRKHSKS

SMILES | z-score [1] | z-score [2] | z-score [3] | z-score [4] | z-score [5] | z-score [6] | z-score [7] | z-score [8] | z-score [9] | z-score [10] | z-score [11] | z-score [12] | z-score [13] | composite z-score [14] | z-score [15] | z-score [16] | z-score [17] | z-score [18] | z-score [19] | composite z-score [20]
COCCn1c(C(=O)N(C)C)cc2c1C[C@H]1CN(C(=O)c3ccccc3)[C@@](Cc3ccc(F)cc3)(C(=O)OC)[C@@H]21 | 0.428 | -0.687 | 0.684 | -0.259 | -0.362 | 0.938 | -0.499 (inactive) | 0.172 | -0.929 | -0.774 (inactive) | -0.473 | 0.717 (inactive) | -0.665 (inactive) | -0.0005 (inactive) | 0.535 (inactive) | 1.02 (inactive) | 0.0751 (inactive) | 0.223 (inactive) | -0.38 | 0.0447
CC(C)[Si]1(C(C)C)O[C@@H](c2ccccc2)c2cc(-c3ccc(-c4ccc(Cl)c(Cl)c4)o3)nc(CCc3ccccc3)c21 | -0.516 | -0.694 | 0.433 | -3.02 | -3.72 | -1.95 | -1.72 (inactive) | -0.965 | -1.91 | -0.748 (inactive) | -0.662 | -3.29 (inactive) | -0.701 (inactive) | -0.231 (inactive) | 0.726 (inactive) | 0.144 (inactive) | 0.231 (inactive) | -0.0564 (inactive) | -0.622 | -0.27
[N-]=[N+]=NCc1ccccc1C[C@]1(C(N)=O)N=C(c2ccc(OCCCO)cc2)O[C@H]1c1ccccc1N=[N+]=[N-] | -0.169 | 0.0873 | -0.153 | -2.05 | -1.55 | -0.727 | -1.38 (inactive) | -1.04 | -0.649 | -0.38 (inactive) | 0.776 | 0.603 (inactive) | -1.2 (inactive) | 1.56 (inactive) | 1.54 (inactive) | 2.09 (inactive) | 0.616 (inactive) | 0.116 (inactive) | -1.24 | -0.0444
Cc1ccc(S[C@]2(C(=O)NCc3ccccc3)CC(=O)N(Cc3cc(C(F)(F)F)cc(C(F)(F)F)c3)[C@@H]2c2ccc(CO)cc2)cc1 | -0.549 | 0.774 | 0.224 | -0.125 | -1.17 | -0.271 | -0.525 (inactive) | 1.13 | -0.476 | 0.7 (inactive) | -0.417 | -0.248 (inactive) | 0.133 (inactive) | 1.01 (inactive) | 0.711 (inactive) | 1.43 (inactive) | -0.244 (inactive) | -0.532 (inactive) | 0.14 | -0.228
O=C1OCC=C[C@H]2OC34C=CCN(CCN5CCOCC5)C(=O)[C@H]3N(CCCCCCO)C(=O)[C@@H]4[C@@H]12 (stereo not given in full) | -0.213 | -0.0626 | 0.775 | 1.56 | 0.802 | -0.00733 | -0.199 (inactive) | 1.11 | 0.858 | -0.352 (inactive) | -0.151 | -0.0603 (inactive) | 0.501 (inactive) | -1.97 (inactive) | -0.677 (inactive) | -0.762 (inactive) | -0.193 (inactive) | 0.0937 (inactive) | 0.406 | 0.232
CO[C@H]1O[C@H](CO)[C@@H](OC(=O)Nc2ccc3c(c2)OCO3)[C@H](OC(=O)Nc2ccc3c(c2)OCO3)[C@H]1OC(=O)Nc1ccc2c(c1)OCO2 | -0.689 | -0.121 | -1.09 | -1.57 | -0.566 | 0.328 | 0.374 (inactive) | 0.0119 | 0.961 | 0.38 (inactive) | -0.159 | 1.66 (inactive) | -0.798 (inactive) | -0.145 (inactive) | 2.5 (inactive) | 2.54 (inactive) | 1.73 (inactive) | -0.273 (inactive) | -0.511 | 0.463
O=C(NCC(O)CO)[C@@]1(Cc2ccccc2)N=C(c2ccc(OCCCO)cc2)O[C@H]1c1ccccc1 (stereo not given in full) | -0.125 | 1.2 | -0.266 | -1.93 | -0.0748 | 0.4 | 0.366 (inactive) | -0.392 | -0.223 | 0.564 (inactive) | 0.531 | -2.2 (inactive) | 0.583 (inactive) | -0.507 (inactive) | 0.41 (inactive) | -0.547 (inactive) | 2.7 (inactive) | 0.249 (inactive) | 0.391 | 0.221
C=CCC(OC(C)=O)[C@@H]1[C@@H](N(Cc2ccc(-c3cccc(C(F)(F)F)c3)o2)C(=O)c2ccc(C)cc2)c2cc(OCCCO)ccc2N1C(=O)c1ccc2ccccc2n1 (stereo not given in full) | 1.03 | 0.27 | 1.91 | -0.0472 | -0.526 | 2.67 | -0.351 (inactive) | 0.962 | -0.165 | 0.16 (inactive) | 0.347 | -0.304 (inactive) | 0.0003 (inactive) | -1.35 (inactive) | -0.325 (inactive) | -0.0057 (inactive) | -0.379 (inactive) | 0.317 (inactive) | -0.37 | 0.265
C=CCNC(=O)[C@@H]1[C@H]2C(=O)O[C@H](c3ccccc3)[C@H](c3ccccc3)N2[C@H](c2ccccc2OCCO)[C@@]12C(=O)N(C(=O)OCCOC)c1ccc(C#CCC(C(=O)OC)C(=O)OC)cc12 | 0.136 | -0.609 | -0.592 | -0.794 | -1.57 | 0.408 | 0.618 (inactive) | -0.802 | -1.35 | 1.31 (inactive) | 0.865 | 2.2 (inactive) | -1.69 (inactive) | -2.24 (inactive) | 3.54 (inactive) | 1.62 (inactive) | 0.275 (inactive) | -0.418 (inactive) | -0.11 | 0.666
